PubChem BioAssay (NCI)
The panel holds about 79,000 compounds, 15% with a hit somewhere; the sample as a whole holds those more often. The source made the active and inactive calls. Rule as the data show it: active = growth inhibition above about 70%; inactive = the rest.

Legend:
[1] = NCI Yeast Anticancer Drug Screen. Data for the rad52 strain (AID 147);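 also: 0% = growth of vehicle-treated control cultures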; conditions: S. cerevisiae rad52 mutant growth inhibition, active compounds read high
Outline: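 The repair-mutant yeast strain was incubated with compounds, then growth was read and inhibition derived relative to vehicle.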

[2] = NCI Yeast Anticancer Drug Screen. Data for the wt1 strain (AID 149);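 also: 0% = growth of vehicle-treated wt1 cultures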; conditions: S. cerevisiae wt1 strain (SPY 50644) growth inhibition, active compounds read high
Outline: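 Using yeast strain wt1, compound-induced growth inhibition was determined against vehicle-treated cultures.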

[3] = NCI Yeast Anticancer Drug Screen. Data for the rad50EPP+ strain (AID 151);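 also: 0% = growth of vehicle-treated control cultures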; conditions: S. cerevisiae rad50 mutant strain, active compounds read high
Outline: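 Vehicle-normalised growth inhibition; rad50EPP+ yeast strain, altered in DNA damage repair, compound-treated.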

[4] = NCI Yeast Anticancer Drug Screen. Data for the mgt1 strain (AID 153); conditions: S. cerevisiae mgt1 mutant growth inhibition, active compounds read high
Outline: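 Vehicle-normalized growth inhibition is determined in mgt1 yeast, a strain selected for a defined alteration in DNA repair or cell cycle control.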

[5] = NCI Yeast Anticancer Drug Screen. Data for the rad50 strain (AID 155);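 also: 0% = growth of vehicle-only cultures of the same strain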; conditions: S. cerevisiae rad50 strain growth inhibition, active compounds read high
Outline: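 Relative growth inhibition (compound vs vehicle) was measured in yeast with a defined repair-gene alteration.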

[6] = NCI Yeast Anticancer Drug Screen. Data for the mec2-1 strain (AID 157); conditions: S. cerevisiae mec2-1 strain, active compounds read high
Outline: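 Mutant yeast (mec2-1) grown with compound; growth inhibition relative to vehicle control reported.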

[7] = NCI Yeast Anticancer Drug Screen. Data for the rad14 strain (AID 159);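 also: 0% = growth of vehicle-treated control cultures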; conditions: S. cerevisiae rad14 strain growth inhibition, active compounds read high
Outline: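 Screen for anticancer potential: a yeast strain altered in DNA damage repair is grown with compound, and reduced growth is quantified against vehicle controls.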

[8] = NCI Yeast Anticancer Drug Screen. Data for the sgs1 mgt1 strain (AID 161);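 also: 0% = growth of cultures given vehicle only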; conditions: S. cerevisiae sgs1 mgt1 strain, active compounds read high
Outline: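 Growth of a repair-deficient yeast mutant was monitored after compound treatment and expressed as inhibition relative to vehicle-treated cultures.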

[9] = NCI Yeast Anticancer Drug Screen. Data for the CLN2oe strain (AID 163);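 also: 0% = growth of vehicle-only control cultures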; conditions: S. cerevisiae CLN2oe strain, active compounds read high
Outline: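 Compounds are applied to yeast harbouring a defined cell-cycle control change; reduced growth compared with vehicle-treated controls gives the value.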

[10] = NCI Yeast Anticancer Drug Screen. Data for the cln2 rad14 strain (AID 165);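 also: 0% = growth equal to vehicle treated cultures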; conditions: S. cerevisiae cln2 rad14 strain, active compounds read high
Outline: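 Readout is yeast growth inhibition versus vehicle-treated controls, using a strain with cln2 and rad14 alterations exposed to compound.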

[11] = NCI Yeast Anticancer Drug Screen. Data for the bub3 strain (AID 167); conditions: S. cerevisiae bub3 mutant strain, active compounds read high
Outline: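 Screening used yeast with an engineered genetic alteration affecting cell cycle control. Compound-exposed cultures were compared with vehicle cultures, and reduced growth was taken as inhibition.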

[12] = NCI Yeast Anticancer Drug Screen. Data for the wt2 strain (AID 169);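 also: 0% = growth of vehicle-treated yeast cultures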; conditions: S. cerevisiae wt2 strain growth inhibition, active compounds read high
Outline: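 Against vehicle-treated controls, the growth of yeast exposed to each compound was compared, and the inhibition was recorded.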

[13] = NCI Yeast Anticancer Drug Screen. Data for the mlh1 strain (AID 171);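 also: 0% = growth of vehicle-treated control cultures of the same strain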; conditions: S. cerevisiae mlh1 strain growth inhibition, active compounds read high
Outline: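 Measured: yeast growth. Reference: vehicle-treated controls. Organism: strain with a defined alteration affecting DNA damage repair or cell cycle control, treated with compound.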

[14] = NCI Yeast Anticancer Drug Screen. Data for the sgs1 strain (AID 173);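 also: 0% = growth of vehicle-only control cultures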; conditions: S. cerevisiae sgs1 mutant, active compounds read high
Outline: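 Each compound was added to cultures of the altered yeast strain. Growth was recorded, and inhibition was derived by comparison with vehicle controls.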

[15] = NCI Yeast Anticancer Drug Screen. Data for the mlh1 rad18 strain (AID 175); conditions: S. cerevisiae mlh1 rad18 strain growth inhibition, active compounds read high
Outline: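 Genetically defined yeast (DNA repair-deficient) exposed to compounds; growth inhibition determined relative to vehicle.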

[16] = NCI Yeast Anticancer Drug Screen. Data for the rad18 strain (AID 177); conditions: S. cerevisiae rad18 mutant growth inhibition, active compounds read high
Outline: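 Vehicle-treated cultures served as the baseline for scoring compound-induced growth inhibition in DNA-repair-mutant yeast.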

[17] = at 5.0 µM (retest, dose inferred, filed as 0.5)
[18] = at 50.0 µM (retest, dose inferred, filed as 5.0)

Measured: growth inhibition

CN(C)CCNc1ccc2ncn3c4ccc(O)cc4c(=O)c1c23
active: [5]; [18] 86%
inactive: [1]; at 1.2 µM -10% | [1]; at 3.7 µM 3% | [1]; at 11.0 µM 4% | [1]; at 33.0 µM 3% | [1]; at 100.0 µM 30% | [2]; at 1.2 µM -21% | [2]; at 3.7 µM -6% | [2]; at 11.0 µM -21% | [2]; at 33.0 µM 0% | [2]; at 100.0 µM -27% | [3]; at 1.2 µM -33% | [3]; at 3.7 µM -12% | [3]; at 11.0 µM -21% | [3]; at 33.0 µM -1% | [3]; at 100.0 µM 5% | [4]; at 1.2 µM -5% | [4]; at 3.7 µM 7% | [4]; at 11.0 µM -19% | [4]; at 33.0 µM -10% | [4]; at 100.0 µM 2% | [5]; at 1.2 µM -14% | [5]; at 3.7 µM 4% | [5]; [17] 50% | [5]; at 11.0 µM -6% | [5]; at 33.0 µM 8% | [5]; at 50.0 µM -17.1% | [5]; at 100.0 µM 22% | [6]; at 1.2 µM -12% | [6]; at 3.7 µM -7% | [6]; [17] 0% | [6]; at 11.0 µM -4% | [6]; at 33.0 µM -9% | [6]; [18] 7% | [6]; at 50.0 µM -10.1% | [6]; at 100.0 µM -20% | [7]; at 1.2 µM -35% | [7]; at 3.7 µM -35% | [7]; at 11.0 µM -31% | [7]; at 33.0 µM -30% | [7]; at 100.0 µM -23% | [8]; [17] 13% | [8]; [18] 7% | [8]; at 50.0 µM -10.6% | [9]; at 1.2 µM -12% | [9]; at 3.7 µM 1% | [9]; at 11.0 µM 9% | [9]; at 33.0 µM 13% | [9]; at 100.0 µM 8% | [10]; [17] 9% | [10]; [18] 12% | [10]; at 50.0 µM 27.6% | [11]; at 1.2 µM -19% | [11]; at 3.7 µM -12% | [11]; [17] 11% | [11]; at 11.0 µM -14% | [11]; at 33.0 µM 3% | [11]; [18] 11% | [11]; at 50.0 µM -1% | [11]; at 100.0 µM 7% | [12]; at 1.2 µM -8% | [12]; at 3.7 µM -3% | [12]; at 11.0 µM -2% | [12]; at 33.0 µM -8% | [12]; at 100.0 µM -11% | [13]; at 1.2 µM -23% | [13]; at 3.7 µM -21% | [13]; at 11.0 µM -15% | [13]; at 33.0 µM -4% | [13]; at 100.0 µM -8% | [14]; at 1.2 µM -21% | [14]; at 3.7 µM -17% | [14]; at 11.0 µM -3% | [14]; at 33.0 µM -16% | [14]; at 100.0 µM -23% | [15]; [17] 4% | [15]; [18] 12% | [15]; at 50.0 µM -48.5%

Cc1cccc(C)c1NC(=O)CCC(=O)C(C)C(=O)c1ccc(O)cc1 (stereo unspecified)
inactive: [1]; at 1.2 µM 2% | [1]; at 3.7 µM 1% | [1]; at 11.0 µM 2% | [1]; at 33.0 µM 1% | [1]; at 100.0 µM 0% | [2]; at 1.2 µM -1% | [2]; at 3.7 µM -2% | [2]; at 11.0 µM -1% | [2]; at 33.0 µM -1% | [2]; at 100.0 µM -2% | [3]; at 1.2 µM 0% | [3]; at 3.7 µM -1% | [3]; at 11.0 µM 1% | [3]; at 33.0 µM 1% | [3]; at 100.0 µM 8% | [4]; at 1.2 µM -1% | [4]; at 3.7 µM 4% | [4]; at 11.0 µM -3% | [4]; at 33.0 µM -2% | [4]; at 100.0 µM -5% | [5]; at 1.2 µM -1% | [5]; at 3.7 µM 0% | [5]; [17] 1% | [5]; at 11.0 µM 1% | [5]; at 33.0 µM 1% | [5]; [18] 2% | [5]; at 50.0 µM 57.6% | [5]; at 100.0 µM 0% | [6]; at 1.2 µM -6% | [6]; at 3.7 µM -5% | [6]; [17] -2% | [6]; at 11.0 µM -6% | [6]; at 33.0 µM -3% | [6]; [18] 8% | [6]; at 50.0 µM 15.1% | [6]; at 100.0 µM -5% | [7]; at 1.2 µM -1% | [7]; at 3.7 µM 2% | [7]; at 11.0 µM 2% | [7]; at 33.0 µM 0% | [7]; at 100.0 µM -1% | [8]; [17] 0% | [8]; [18] 5% | [8]; at 50.0 µM 23.2% | [9]; at 1.2 µM -5% | [9]; at 3.7 µM -4% | [9]; at 11.0 µM -3% | [9]; at 33.0 µM 1% | [9]; at 100.0 µM -3% | [10]; [17] -2% | [10]; [18] 2% | [10]; at 50.0 µM 50% | [11]; at 1.2 µM -2% | [11]; at 3.7 µM -2% | [11]; [17] 0% | [11]; at 11.0 µM -2% | [11]; at 33.0 µM -2% | [11]; [18] 7% | [11]; at 50.0 µM 11.8% | [11]; at 100.0 µM 5% | [12]; at 1.2 µM -1% | [12]; at 3.7 µM -1% | [12]; at 11.0 µM 0% | [12]; at 33.0 µM 0% | [12]; at 100.0 µM -1% | [13]; at 1.2 µM -2% | [13]; at 3.7 µM -3% | [13]; at 11.0 µM -1% | [13]; at 33.0 µM -2% | [13]; at 100.0 µM -1% | [14]; at 1.2 µM -2% | [14]; at 3.7 µM -2% | [14]; at 11.0 µM -2% | [14]; at 33.0 µM -2% | [14]; at 100.0 µM 0% | [15]; [17] -1% | [15]; [18] 6% | [15]; at 50.0 µM 6.95% | [16]; at 1.2 µM -2% | [16]; at 3.7 µM -1% | [16]; at 11.0 µM 0% | [16]; at 33.0 µM -2% | [16]; at 100.0 µM 0%
